Test results published in article PMC7862700, “An all-to-all approach to the identification of sequence-specific readers for epigenetic DNA modifications on cytosine”.

Key:
Experiment in all cases: DAPPL (digital affinity profiling via proximity ligation, sequencing); 10 mM Tris-HCl pH 7.5, 50 mM NaCl, 1 mM DTT, 4% glycerol, room temperature, 30 min; GST-TFs on glutathione beads, 16-mer random dsDNA library, 0.1% formaldehyde crosslink after washing; high values mean tight binding
FLI1 = biological target: T1, FLI1 (Homo sapiens, UniProt Q01543 1-452); conditions: protein: recombinant; tags: N-terminal GST; dsDNA, one strand shown
T1 sequence: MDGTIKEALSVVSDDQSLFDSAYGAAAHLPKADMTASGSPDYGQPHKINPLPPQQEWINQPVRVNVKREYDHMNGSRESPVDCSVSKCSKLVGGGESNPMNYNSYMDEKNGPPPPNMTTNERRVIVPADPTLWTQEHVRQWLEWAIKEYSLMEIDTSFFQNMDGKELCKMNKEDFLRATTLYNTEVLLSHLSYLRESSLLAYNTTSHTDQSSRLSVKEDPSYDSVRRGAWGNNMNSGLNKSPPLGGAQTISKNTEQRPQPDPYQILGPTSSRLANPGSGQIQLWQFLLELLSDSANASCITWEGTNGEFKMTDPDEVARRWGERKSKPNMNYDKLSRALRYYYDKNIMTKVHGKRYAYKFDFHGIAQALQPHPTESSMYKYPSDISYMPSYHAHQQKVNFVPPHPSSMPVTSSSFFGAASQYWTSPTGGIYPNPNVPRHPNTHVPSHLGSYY
In short: (§1)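 Yeast served to express human transcription factors as GST fusions, which were then captured on glutathione beads and labelled with DNA barcodes. Pooled with a tag-only sample, they were incubated with 200 nmole of a 16-mer random double-stranded DNA library for 30 min at room temperature in Tris/NaCl/DTT/glycerol buffer, washed, crosslinked with 0.1% formaldehyde, ligated by proximity, amplified by PCR and sequenced. Dividing each hexamer's read frequency for a factor by its frequency for the tag-only sample gives the binding signal.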

ELK1 = biological target: T2, ELK1 (Homo sapiens, UniProt P19419 1-428); conditions: protein: recombinant; tags: N-terminal GST; dsDNA, one strand shown
T2 sequence: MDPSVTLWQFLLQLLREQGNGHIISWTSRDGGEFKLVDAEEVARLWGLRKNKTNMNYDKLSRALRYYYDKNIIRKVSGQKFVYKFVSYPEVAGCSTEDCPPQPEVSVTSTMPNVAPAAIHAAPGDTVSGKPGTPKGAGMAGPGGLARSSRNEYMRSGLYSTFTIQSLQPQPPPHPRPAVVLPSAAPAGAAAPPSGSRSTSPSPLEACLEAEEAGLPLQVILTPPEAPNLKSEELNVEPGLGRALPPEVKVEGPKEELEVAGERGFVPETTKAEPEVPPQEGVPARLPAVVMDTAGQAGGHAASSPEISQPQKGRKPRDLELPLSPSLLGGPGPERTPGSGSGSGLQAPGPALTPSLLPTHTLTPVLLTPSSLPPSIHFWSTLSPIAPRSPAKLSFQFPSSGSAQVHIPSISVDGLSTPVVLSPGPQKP
In short: as §1

GABPA = biological target: T3, GABPA (Homo sapiens, UniProt Q06546 1-454); conditions: protein: recombinant; tags: N-terminal GST; dsDNA, one strand shown
T3 sequence: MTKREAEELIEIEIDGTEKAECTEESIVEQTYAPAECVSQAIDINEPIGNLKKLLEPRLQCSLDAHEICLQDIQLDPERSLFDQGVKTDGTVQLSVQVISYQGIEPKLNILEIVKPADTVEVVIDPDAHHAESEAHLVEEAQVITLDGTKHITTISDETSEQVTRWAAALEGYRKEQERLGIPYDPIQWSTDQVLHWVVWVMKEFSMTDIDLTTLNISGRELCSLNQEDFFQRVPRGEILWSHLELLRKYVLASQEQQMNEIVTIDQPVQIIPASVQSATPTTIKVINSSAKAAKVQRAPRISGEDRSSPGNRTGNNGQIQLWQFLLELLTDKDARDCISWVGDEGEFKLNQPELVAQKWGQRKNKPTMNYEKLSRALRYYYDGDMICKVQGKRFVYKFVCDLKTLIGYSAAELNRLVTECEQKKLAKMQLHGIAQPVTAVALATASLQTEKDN
In short: as §1

ERG = biological target: T4, ERG (Homo sapiens, UniProt P11308 1-479); conditions: protein: recombinant; tags: N-terminal GST; dsDNA, one strand shown
T4 sequence: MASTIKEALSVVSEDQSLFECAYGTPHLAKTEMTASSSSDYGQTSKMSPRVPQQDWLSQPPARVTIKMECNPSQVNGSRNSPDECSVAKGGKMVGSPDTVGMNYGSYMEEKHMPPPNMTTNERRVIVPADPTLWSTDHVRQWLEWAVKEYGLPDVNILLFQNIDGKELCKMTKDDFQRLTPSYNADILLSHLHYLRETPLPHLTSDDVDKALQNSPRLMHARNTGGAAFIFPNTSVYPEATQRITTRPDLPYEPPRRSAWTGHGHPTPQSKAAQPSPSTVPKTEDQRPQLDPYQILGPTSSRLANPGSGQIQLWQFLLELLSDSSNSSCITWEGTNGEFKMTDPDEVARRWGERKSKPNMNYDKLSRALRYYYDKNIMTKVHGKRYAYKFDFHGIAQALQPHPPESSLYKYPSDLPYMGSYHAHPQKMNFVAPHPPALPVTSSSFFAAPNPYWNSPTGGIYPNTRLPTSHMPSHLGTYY
In short: as §1

ELF1 = ELF1 (Homo sapiens, UniProt P32519 1-619); conditions: protein: recombinant; tags: N-terminal GST; dsDNA, one strand shown
In short: as §1

EHF = biological target: T5, EHF (Homo sapiens, UniProt Q9NZC4 1-300); conditions: protein: recombinant; tags: N-terminal GST; dsDNA, one strand shown
T5 sequence: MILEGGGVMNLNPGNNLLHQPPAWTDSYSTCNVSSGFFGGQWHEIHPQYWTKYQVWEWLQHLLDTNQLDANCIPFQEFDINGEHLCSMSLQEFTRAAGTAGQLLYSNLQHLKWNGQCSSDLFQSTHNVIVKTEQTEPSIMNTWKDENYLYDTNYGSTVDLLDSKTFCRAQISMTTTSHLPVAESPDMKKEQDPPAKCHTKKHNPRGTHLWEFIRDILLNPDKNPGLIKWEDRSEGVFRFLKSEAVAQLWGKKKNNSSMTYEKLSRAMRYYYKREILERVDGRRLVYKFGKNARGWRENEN
In short: as §1

SPI1 = SPI1 (Homo sapiens, UniProt P17947 1-270); conditions: protein: recombinant; tags: N-terminal GST; dsDNA, one strand shown
In short: as §1

SPIB = SPIB (Homo sapiens, UniProt Q01892 1-262); conditions: protein: recombinant; tags: N-terminal GST; dsDNA, one strand shown
In short: as §1

ELK3 = biological target: T6, ELK3 (Homo sapiens, UniProt P41970 1-407); conditions: protein: recombinant; tags: N-terminal GST; dsDNA, one strand shown
T6 sequence: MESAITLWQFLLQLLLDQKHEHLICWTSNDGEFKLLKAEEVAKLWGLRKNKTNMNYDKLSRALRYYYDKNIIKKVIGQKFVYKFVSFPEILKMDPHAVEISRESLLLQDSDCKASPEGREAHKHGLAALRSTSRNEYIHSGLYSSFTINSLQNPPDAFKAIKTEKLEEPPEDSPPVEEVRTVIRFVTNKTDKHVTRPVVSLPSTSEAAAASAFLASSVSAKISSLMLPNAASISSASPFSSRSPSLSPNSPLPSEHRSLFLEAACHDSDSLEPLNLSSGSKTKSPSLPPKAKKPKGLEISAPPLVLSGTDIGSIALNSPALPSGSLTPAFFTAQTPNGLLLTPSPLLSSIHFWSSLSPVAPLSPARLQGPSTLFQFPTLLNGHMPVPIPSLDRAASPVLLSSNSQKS
In short: as §1

FEV = biological target: T7, FEV (Homo sapiens, UniProt Q99581 1-238); conditions: protein: recombinant; tags: N-terminal GST; dsDNA, one strand shown
T7 sequence: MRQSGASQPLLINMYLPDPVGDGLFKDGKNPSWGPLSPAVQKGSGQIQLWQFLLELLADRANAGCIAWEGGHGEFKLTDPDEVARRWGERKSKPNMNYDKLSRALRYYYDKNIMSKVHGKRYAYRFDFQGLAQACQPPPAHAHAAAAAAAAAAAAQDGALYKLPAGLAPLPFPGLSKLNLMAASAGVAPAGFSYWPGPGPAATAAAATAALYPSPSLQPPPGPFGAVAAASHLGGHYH
In short: as §1

ETV5 = ETV5 (Homo sapiens, UniProt P41161 1-510); conditions: protein: recombinant; tags: N-terminal GST; dsDNA, one strand shown
In short: as §1

HSF1 = HSF1 (Homo sapiens, UniProt Q00613 1-529); conditions: protein: recombinant; tags: N-terminal GST; chain copies: 3; dsDNA, one strand shown
In short: as §1

SPIC = biological target: T8, SPIC (Homo sapiens, UniProt Q8N5J4 1-248); conditions: protein: recombinant; tags: N-terminal GST; dsDNA, one strand shown
T8 sequence: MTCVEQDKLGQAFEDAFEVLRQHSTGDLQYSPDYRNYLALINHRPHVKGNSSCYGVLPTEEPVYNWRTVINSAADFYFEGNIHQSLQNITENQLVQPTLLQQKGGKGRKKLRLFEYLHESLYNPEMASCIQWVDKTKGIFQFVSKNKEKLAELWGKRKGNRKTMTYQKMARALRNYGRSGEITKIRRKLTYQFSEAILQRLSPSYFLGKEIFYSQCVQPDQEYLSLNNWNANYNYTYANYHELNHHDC
In short: as §1

ELF4 = ELF4 (Homo sapiens, UniProt Q99607 1-663); conditions: protein: recombinant; tags: N-terminal GST; dsDNA, one strand shown
In short: as §1

ELK4 = biological target: T9, ELK4 (Homo sapiens, UniProt P28324-2 1-405); conditions: protein: recombinant; tags: N-terminal GST; dsDNA, one strand shown
T9 sequence: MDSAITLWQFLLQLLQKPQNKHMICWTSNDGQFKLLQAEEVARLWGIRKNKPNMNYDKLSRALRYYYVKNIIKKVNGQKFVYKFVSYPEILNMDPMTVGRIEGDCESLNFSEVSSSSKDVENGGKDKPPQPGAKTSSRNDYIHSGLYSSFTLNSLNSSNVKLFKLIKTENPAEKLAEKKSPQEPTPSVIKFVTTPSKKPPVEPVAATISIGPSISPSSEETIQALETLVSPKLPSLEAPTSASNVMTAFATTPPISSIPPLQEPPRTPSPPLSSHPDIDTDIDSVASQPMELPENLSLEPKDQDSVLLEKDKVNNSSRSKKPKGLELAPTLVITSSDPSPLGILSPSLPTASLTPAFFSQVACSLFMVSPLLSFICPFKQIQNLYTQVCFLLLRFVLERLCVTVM
In short: as §1

ETV2 = biological target: T10, ETV2 (Homo sapiens, UniProt O00321 1-342); conditions: protein: recombinant; tags: N-terminal GST; dsDNA, one strand shown
T10 sequence: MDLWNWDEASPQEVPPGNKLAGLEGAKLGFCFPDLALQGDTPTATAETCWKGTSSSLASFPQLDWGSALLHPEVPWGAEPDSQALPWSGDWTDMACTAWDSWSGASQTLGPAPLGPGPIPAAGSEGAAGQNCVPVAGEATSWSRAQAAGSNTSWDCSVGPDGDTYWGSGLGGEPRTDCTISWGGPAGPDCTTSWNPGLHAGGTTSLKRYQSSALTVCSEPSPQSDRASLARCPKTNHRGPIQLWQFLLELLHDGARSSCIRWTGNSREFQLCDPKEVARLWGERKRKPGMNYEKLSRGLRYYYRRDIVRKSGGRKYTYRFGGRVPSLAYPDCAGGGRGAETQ
In short: as §1

ELF3 = biological target: T11, ELF3 (Homo sapiens, UniProt P78545 1-371); conditions: protein: recombinant; tags: N-terminal GST; dsDNA, one strand shown
T11 sequence: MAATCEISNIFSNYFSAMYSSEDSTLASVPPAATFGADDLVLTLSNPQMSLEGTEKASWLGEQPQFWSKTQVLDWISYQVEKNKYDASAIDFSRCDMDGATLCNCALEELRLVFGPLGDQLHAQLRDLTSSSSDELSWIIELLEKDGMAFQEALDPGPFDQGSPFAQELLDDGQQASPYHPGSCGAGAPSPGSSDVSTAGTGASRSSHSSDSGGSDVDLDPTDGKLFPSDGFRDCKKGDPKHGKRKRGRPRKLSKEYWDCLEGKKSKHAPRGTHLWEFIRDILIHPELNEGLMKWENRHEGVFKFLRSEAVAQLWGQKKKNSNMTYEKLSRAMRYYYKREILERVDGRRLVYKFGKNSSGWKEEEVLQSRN
In short: as §1

CRX = CRX (Homo sapiens, UniProt O43186 1-299); conditions: protein: recombinant; tags: N-terminal GST; dsDNA, one strand shown
In short: as §1

ETV1 = ETV1 (Homo sapiens, UniProt P50549 1-477); conditions: protein: recombinant; tags: N-terminal GST; dsDNA, one strand shown
In short: as §1

Sequence of ELF4 (Q99607 whole entry): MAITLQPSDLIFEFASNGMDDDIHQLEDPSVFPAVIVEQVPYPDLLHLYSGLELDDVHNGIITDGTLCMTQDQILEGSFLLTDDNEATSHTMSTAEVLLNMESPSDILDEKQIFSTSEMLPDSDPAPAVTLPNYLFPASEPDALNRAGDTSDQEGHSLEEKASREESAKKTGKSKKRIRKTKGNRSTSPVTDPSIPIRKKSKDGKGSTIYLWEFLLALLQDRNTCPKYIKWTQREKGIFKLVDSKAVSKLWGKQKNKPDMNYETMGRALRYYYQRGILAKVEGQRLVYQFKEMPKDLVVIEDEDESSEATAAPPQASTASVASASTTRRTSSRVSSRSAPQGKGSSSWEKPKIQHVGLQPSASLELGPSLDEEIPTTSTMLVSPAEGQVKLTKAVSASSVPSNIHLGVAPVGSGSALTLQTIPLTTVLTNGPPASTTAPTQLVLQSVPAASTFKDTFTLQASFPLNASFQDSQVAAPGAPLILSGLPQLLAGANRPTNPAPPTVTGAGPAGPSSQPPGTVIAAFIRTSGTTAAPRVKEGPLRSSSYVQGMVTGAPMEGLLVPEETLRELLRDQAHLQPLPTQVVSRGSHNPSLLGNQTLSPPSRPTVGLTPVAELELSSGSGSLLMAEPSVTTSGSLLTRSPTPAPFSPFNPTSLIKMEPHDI
Sequence of HSF1 (Q00613 whole entry): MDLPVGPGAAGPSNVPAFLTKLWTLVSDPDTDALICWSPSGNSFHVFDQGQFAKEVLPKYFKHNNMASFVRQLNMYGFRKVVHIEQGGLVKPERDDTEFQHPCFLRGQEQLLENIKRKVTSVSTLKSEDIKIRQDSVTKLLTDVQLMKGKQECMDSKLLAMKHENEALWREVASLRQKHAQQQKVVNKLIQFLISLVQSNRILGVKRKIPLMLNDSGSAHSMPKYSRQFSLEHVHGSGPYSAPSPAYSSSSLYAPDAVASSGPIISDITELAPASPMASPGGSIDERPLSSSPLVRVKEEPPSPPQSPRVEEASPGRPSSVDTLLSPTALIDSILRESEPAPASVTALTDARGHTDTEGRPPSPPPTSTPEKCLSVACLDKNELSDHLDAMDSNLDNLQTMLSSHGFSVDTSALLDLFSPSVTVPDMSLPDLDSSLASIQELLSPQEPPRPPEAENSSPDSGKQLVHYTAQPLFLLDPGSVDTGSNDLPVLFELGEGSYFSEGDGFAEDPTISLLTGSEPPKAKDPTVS
Sequence of ELF1 (P32519 whole entry): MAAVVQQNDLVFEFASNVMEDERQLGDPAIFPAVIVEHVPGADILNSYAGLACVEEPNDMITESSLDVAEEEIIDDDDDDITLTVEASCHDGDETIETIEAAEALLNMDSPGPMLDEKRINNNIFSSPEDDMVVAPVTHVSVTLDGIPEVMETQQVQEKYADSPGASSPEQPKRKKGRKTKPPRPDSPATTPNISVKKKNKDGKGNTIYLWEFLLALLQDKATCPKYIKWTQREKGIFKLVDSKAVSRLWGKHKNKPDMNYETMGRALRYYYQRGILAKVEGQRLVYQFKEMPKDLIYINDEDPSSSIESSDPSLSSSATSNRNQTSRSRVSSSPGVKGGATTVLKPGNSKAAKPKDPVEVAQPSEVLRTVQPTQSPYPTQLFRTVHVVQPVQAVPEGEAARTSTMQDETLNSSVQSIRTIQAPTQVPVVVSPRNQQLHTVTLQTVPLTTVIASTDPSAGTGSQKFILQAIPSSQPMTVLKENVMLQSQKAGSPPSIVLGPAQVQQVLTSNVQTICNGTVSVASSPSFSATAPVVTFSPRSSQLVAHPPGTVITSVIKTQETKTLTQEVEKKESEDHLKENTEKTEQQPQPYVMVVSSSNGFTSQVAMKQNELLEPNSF
Sequence of SPIB (Q01892 whole entry): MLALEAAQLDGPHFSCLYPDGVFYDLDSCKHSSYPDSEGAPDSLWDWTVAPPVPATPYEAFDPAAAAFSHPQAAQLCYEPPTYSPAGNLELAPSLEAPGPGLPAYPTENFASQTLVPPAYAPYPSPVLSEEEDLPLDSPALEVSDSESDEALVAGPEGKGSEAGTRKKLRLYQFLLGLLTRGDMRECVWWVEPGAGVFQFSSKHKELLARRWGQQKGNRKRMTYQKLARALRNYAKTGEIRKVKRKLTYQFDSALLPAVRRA
Sequence of ETV5 (P41161 whole entry): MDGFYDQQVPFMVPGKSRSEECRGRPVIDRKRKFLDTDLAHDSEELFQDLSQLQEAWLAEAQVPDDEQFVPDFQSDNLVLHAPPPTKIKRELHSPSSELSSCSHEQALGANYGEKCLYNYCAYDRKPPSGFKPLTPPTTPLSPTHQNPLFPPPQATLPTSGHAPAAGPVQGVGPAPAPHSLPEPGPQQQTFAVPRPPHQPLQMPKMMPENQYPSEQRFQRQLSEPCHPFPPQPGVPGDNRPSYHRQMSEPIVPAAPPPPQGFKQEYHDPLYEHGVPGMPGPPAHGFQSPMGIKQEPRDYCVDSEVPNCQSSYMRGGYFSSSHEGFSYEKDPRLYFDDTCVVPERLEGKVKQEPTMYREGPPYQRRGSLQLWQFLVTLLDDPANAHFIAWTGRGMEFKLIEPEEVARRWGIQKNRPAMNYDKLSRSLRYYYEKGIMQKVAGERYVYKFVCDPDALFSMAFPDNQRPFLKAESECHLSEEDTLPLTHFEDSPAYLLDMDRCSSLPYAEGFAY
Sequence of CRX (O43186 whole entry): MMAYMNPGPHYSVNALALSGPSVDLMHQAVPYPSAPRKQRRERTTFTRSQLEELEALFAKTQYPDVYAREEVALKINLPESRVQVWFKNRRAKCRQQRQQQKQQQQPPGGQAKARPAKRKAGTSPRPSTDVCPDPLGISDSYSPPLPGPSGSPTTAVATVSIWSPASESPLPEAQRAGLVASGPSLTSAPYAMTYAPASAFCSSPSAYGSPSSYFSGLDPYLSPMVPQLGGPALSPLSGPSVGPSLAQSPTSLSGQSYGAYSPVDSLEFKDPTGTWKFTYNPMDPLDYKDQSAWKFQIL
Sequence of ETV1 (P50549 whole entry): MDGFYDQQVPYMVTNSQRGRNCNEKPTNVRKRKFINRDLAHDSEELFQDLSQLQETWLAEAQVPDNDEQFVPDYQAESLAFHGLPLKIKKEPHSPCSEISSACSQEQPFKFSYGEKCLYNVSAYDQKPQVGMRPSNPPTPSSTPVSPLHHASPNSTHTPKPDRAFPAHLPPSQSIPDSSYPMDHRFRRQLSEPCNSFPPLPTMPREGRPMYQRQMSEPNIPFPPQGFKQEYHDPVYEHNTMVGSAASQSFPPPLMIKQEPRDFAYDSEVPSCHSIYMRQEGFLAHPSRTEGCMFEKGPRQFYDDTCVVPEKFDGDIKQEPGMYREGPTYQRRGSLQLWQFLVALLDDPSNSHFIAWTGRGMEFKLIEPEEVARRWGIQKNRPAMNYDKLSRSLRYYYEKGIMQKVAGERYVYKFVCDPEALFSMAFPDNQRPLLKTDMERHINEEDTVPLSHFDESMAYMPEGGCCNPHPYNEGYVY

For TCAACC, the binding signal (FLI1) was 1.23 fold enrichment (6-mer frequency, TF over GST control), the binding signal (ELK1) was 1.24 fold enrichment (6-mer frequency, TF over GST control) and the binding signal (GABPA) was 1.22 fold enrichment (6-mer frequency, TF over GST control). The binding signal (ERG) was 1.14 fold enrichment (6-mer frequency, TF over GST control), the binding signal (ELF1) was 1.16 fold enrichment (6-mer frequency, TF over GST control) and the binding signal (EHF) was 1.15 fold enrichment (6-mer frequency, TF over GST control). The binding signal (SPI1) was 1.16 fold enrichment (6-mer frequency, TF over GST control), the binding signal (SPIB) was 1.17 fold enrichment (6-mer frequency, TF over GST control) and the binding signal (ELK3) was 1.32 fold enrichment (6-mer frequency, TF over GST control). For the same sequence, the binding signal (FEV) was 1.19 fold enrichment (6-mer frequency, TF over GST control), the binding signal (ETV5) was 1.22 fold enrichment (6-mer frequency, TF over GST control) and the binding signal (HSF1) was 1.03 fold enrichment (6-mer frequency, TF over GST control). The binding signal (SPIC) was 1.07 fold enrichment (6-mer frequency, TF over GST control), the binding signal (ELF4) was 1.19 fold enrichment (6-mer frequency, TF over GST control) and the binding signal (ELK4) was 1.16 fold enrichment (6-mer frequency, TF over GST control). The binding signal (ETV2) was 1.3 fold enrichment (6-mer frequency, TF over GST control), the binding signal (ELF3) was 1.16 fold enrichment (6-mer frequency, TF over GST control) and the binding signal (CRX) was 1.09 fold enrichment (6-mer frequency, TF over GST control). For the same sequence, the binding signal (ETV1) was 1.23 fold enrichment (6-mer frequency, TF over GST control).
